Data on 26 compounds can be found in PubChem BioAssay (NCI).

Holding throughout (test): NCI-60 one-dose screen, 48 h (100 = growth as untreated, 0 = no growth, -100 = all killed)
Conditions in all cases: 10 µM unless noted

For assay [1], the system named is NCI-H23 lung.
For assay [2], the system named is NCI-H226 lung.
For assay [3], the system named is NCI-H322M lung.
Assay [4] deals with HOP-62 NSCLC.
Assay [5] has as its system NCI-H460 lung.
In assay [6] the test system is HOP-92 NSCLC.
Assay [7] deals with NCI-H522 lung.
The test system of assay [8] is A549/ATCC NSCLC.
Assay [9] has as its system 786-0 renal.
The subject of assay [10] is COLO 205 colon.

About 83,000 compounds went through this panel and 20% of them were active in at least one assay; those are over-represented in the sample as a whole.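 Method: cells in 96-well plates; compound added at one concentration; 48 h incubation; percent growth measured; values under 10 scored active.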 Unmarked numbers belong to inactive results. The source made the active and inactive calls.

As to `CN(C)C(=O)Oc1ccccc1`, the growth was 104% in [1]; 105% in [2]; 109% in [3]; 96.3% in assay [4]; 97.5% in assay [5]; 101% in [6]. For the same compound, the growth in [7] was 112%; in assay [8], 103%; in assay [9], 107%; in [10], 112%.

On to `CC1(C)N=C(N)N=C(N)N1c1cccc(CCCCc2ccc(Cl)c(S(=O)(=O)F)c2)c1`, for which the growth in [1] is 28.4%; in [2], 57.1%; in assay [3], 54.9%; in assay [4], 33.6%; in [5] it was 21.4%; in assay [6], 41.3%. Moreover, the growth was -9.62% (active) in assay [7], 10.6% in assay [8], 5.96% (active) in assay [9] and 72.7% in assay [10].

On to `NC(=S)c1cn(C2OC(CO)C(O)C2O)c2ncnc(N)c12` (stereo not given), for which the growth in [1] is -38.8% (active); in [2], -12.7% (active); in assay [3] it was -17% (active); in assay [4], -30% (active); in assay [5] it was 3.97% (active); in assay [6] it was -4.97% (active). Further, the growth in [7] is -38.6% (active); in [8], 4.83% (active); in assay [9], -15.9% (active); in assay [10], -47% (active).

For the compound `CCOP(=O)(Nc1ccc2c(c1)/C(=N/NC(N)=S)c1ccccc1-2)OCC`, the growth is 99% in assay [1]; 97.6% in assay [2]; 132% in assay [3]; 117% in assay [4]; 104% in [5]; 96.1% in [6]. Besides, the growth in assay [7] was 95.4%; in assay [8] it was 99.5%; in [9], 104%; in assay [10], 96.3%.

Take `CC[C@H](C)[C@H](NC(=O)c1cccn1C)C(=O)N(C)[C@H](C[C@@H](OC(C)=O)c1nc(C(=O)N[C@@H](Cc2ccccc2)C[C@H](C)C(=O)OC)cs1)C(C)C`: the growth in [1] is 22.8%; in [2], 7.57% (active); in assay [3], 37.6%; in assay [4], 10.1%; in assay [5], 6.58% (active); in assay [6] it was 22.4%. The growth in assay [7] was -19.3% (active); in [8] it was 14.4%; in assay [9], 12.7%; in assay [10] it was -69.7% (active).

Regarding `CNC(=O)Oc1ccc(C(C)(C)C)cc1OC(=O)NC`, the growth in assay [1] was 100%; in assay [2] it was 93.6%; in assay [3] it was 112%; in [4] it was 88.7%; in assay [5], 102%; in assay [6], 95.2%. The growth was 84.8% in assay [7], 90.5% in [8], 89.4% in [9] and 87% in assay [10].

Regarding `C[N+]12CN3CN(CN(C3)C1)C2`, the growth in [1] was 94.3%; in [2], 103%; in [3], 110%; in assay [4], 88%; in [5] it was 107%; in [6], 71%. For the same compound, the growth in assay [7] is 94.5%; in [8] it was 98.8%; in [9], 104%; in assay [10], 99.4%.

Turning to `CC(C)=CC1C(C(=O)OCc2cccc(Oc3ccccc3)c2)C1(C)C` (stereo not given), the growth in assay [1] is 88.6%; in [2], 102%; in assay [3] it was 96.5%; in [4] it was 110%; in assay [5], 98.6%; in assay [6], 56.8%. The growth is 73.5% in [7], 92.4% in assay [8], 81.3% in [9] and 101% in [10].

Take `COc1ccc(C2=N[C@@H](Cc3ccccc3)C(=O)Nc3ccsc32)cc1`: the growth was 53.7% in [1]; 76.3% in assay [2]; 89.8% in [3]; 66% in assay [4]; 51.7% in [5]; 61.4% in assay [6]. For the same compound, the growth in [7] is -13.4% (active); in [8] it was 43.2%; in assay [9], 66.6%; in [10], 35.6%.

For the compound `COc1ccc(C2=CC(c3ccc(OC)c(OC)c3)c3c(c4ccccc4oc3=O)O2)cc1OC` (stereo not given), the growth in assay [1] is 63.4%; in assay [2], 89.5%; in [3], 35.8%; in assay [4] it was 49%; in [5], 9.23% (active); in assay [6] it was -12.5% (active). Further, the growth in [7] is -43.7% (active); in assay [8], 39.4%; in [9], 25.7%; in assay [10], 9.01% (active).

On to `O=c1[nH]c2ccc([N+](=O)[O-])cc2c(=O)o1`, for which the growth in assay [1] was 101%; in assay [2], 108%; in assay [3], 97.6%; in assay [4] it was 103%; in [5], 103%; in assay [6], 79.5%. The growth in assay [7] was 100%; in [8] it was 107%; in assay [9], 112%; in assay [10], 109%.

Consider `CC(=O)OC[C@]1(C)C=C2C(=O)[C@](C)(O)C3(CC3)C(C)=C2[C@H]1OC(=O)N(C)CCN(C)C(=O)OC(C)(C)C`, for which the growth in assay [1] was -17.8% (active); in assay [2] it was 24.7%; in assay [3] it was 12.4%; in assay [4], -19.9% (active); in assay [5], 0.38% (active); in [6], -13.4% (active). The growth in assay [7] was -47% (active); in [8] it was 4.55% (active); in [9] it was 0.73% (active); in assay [10], -66.8% (active).

Regarding `COC(=O)[C@@H](NC(=O)c1cn(CCC2CCCCC2)c2ccccc12)C(C)(C)C`, the growth is 76.4% in assay [1]; 58.6% in [2]; 83.7% in [3]; 61.8% in assay [4]; 79.3% in assay [5]; 63.4% in assay [6]. In addition, the growth is 63.7% in assay [7], 64.8% in [8], 73.5% in assay [9] and 96.4% in [10].

For the compound `COc1ccc(N(CC(=O)NCCC[Te]c2ccccc2)C(=O)CNC(=O)OC(C)(C)C)cc1`, the growth in assay [1] was -15.5% (active); in assay [2], 1.45% (active); in assay [3], -6.97% (active); in [4], 1.88% (active); in assay [5] it was -23.9% (active); in [6], -19.9% (active). Besides, the growth in assay [7] is -0.481% (active); in assay [8], -9.26% (active); in [9], 73.3%; in [10] it was 86.9%.

With `CC(=O)O[C@H](C[C@H](C(C)C)N(C)C(=O)[C@@H](NC(=O)[C@H]1CCCN1C)C(C)C)c1nc(C(=O)N[C@@H](Cc2ccccc2)C[C@H](C)C(=O)O)c(C)s1`, the growth in assay [1] was 30.3%; in assay [2], 54.8%; in assay [3], 52%; in assay [4] it was 29.7%; in assay [5] it was 5.67% (active); in [6] it was 16.5%. For the same compound, the growth in [7] was -24.7% (active); in [8], 13.3%; in assay [9], 22.4%; in assay [10] it was -63.2% (active).

For `O[C@H](CN1CC1)[C@@H](O)CN1CC1`, the growth was 65.8% in assay [1]; 79.7% in assay [2]; 103% in [3]; 61.8% in [4]; 15.5% in assay [5]; 87% in [6]. Besides, the growth in [7] was 93.9%; in assay [8], 66.3%; in [9], 43.2%; in assay [10], 76.7%.

For `CC(=O)O[C@H](C[C@H](C(C)C)N(C)C(=O)[C@@H](NC(=O)[C@H]1CCCCN1C)C(C)(C)C)c1nc(C(=O)N[C@@H](Cc2ccccc2)C[C@H](C)C(=O)O)cs1`, the growth in assay [1] was 37.8%; in [2], 61.4%; in [3], 41.8%; in [4], 19.7%; in [5] it was 4.25% (active); in assay [6], 35.3%. The growth in [7] was -24.7% (active); in [8], 9.66% (active); in assay [9], 11.1%; in assay [10], -59.1% (active).

`O=C1N[C@@H]2[C@@H](O)[C@@H](O)[C@H](O)C[C@H]2c2cc3c(c(O)c21)OCO3`: the growth in [1] was -14.9% (active); in [2], -38.3% (active); in assay [3], -14.7% (active); in [4], -18.9% (active); in [5] it was -15.1% (active); in [6] it was -19% (active). In addition, the growth was -32.6% (active) in assay [7], -8.4% (active) in assay [8], -10.8% (active) in assay [9] and -38.2% (active) in [10].

In the case of `O=C1NC(=O)C(=Cc2cccn2CCCCCn2c3ccccc3c(=O)c3ccccc32)C(=O)N1`, the growth is 96.3% in assay [1]; 99.1% in assay [2]; 98.3% in [3]; 102% in assay [4]; 108% in assay [5]; 90.4% in assay [6]. For the same compound, the growth in assay [7] was 90.5%; in assay [8], 100%; in assay [9] it was 99%; in [10] it was 114%.

Take `COc1ccc2c(c1)c(-c1nc(-c3c[nH]c4ncccc34)cs1)cn2CCN1CCOCC1`: the growth was 57.3% in [1]; 49.7% in assay [2]; 57.3% in [3]; 27.4% in assay [4]; 40.8% in assay [5]; 28.8% in [6]. Besides, the growth is 44.5% in assay [7], 51.2% in assay [8], 55.5% in assay [9] and 61.6% in assay [10].

In the case of `CC(C)=CCC/C(C)=C/C=N\N=C(/N)N[N+](=O)[O-]`, the growth in assay [1] was 97.6%; in [2] it was 99.3%; in [3], 95.9%; in [4], 87.2%; in assay [5] it was 110%; in assay [6] it was 89.8%. Further, the growth is 47.7% in assay [7], 97.4% in assay [8], 80.4% in assay [9] and 103% in assay [10].

Take `c1cnc2[nH]cc(-c3csc(-c4cn(CCCCN5CCOCC5)c5ccccc45)n3)c2c1`: the growth is 81.1% in assay [1]; 72.4% in [2]; 79% in [3]; 52.8% in [4]; 31.4% in [5]; 32% in assay [6]. In addition, the growth in assay [7] was 49.1%; in assay [8] it was 56.9%; in assay [9], 54%; in assay [10] it was -77.6% (active).

As to `O=C(O)c1ccc([S-])cc1.[Au+].c1ccc(CN2[CH-]N(Cc3ccccc3)C(c3ccccc3)=C2c2ccccc2)cc1`, the growth in assay [1] is -64.8% (active); in assay [2], 3.42% (active); in assay [3] it was 7.67% (active); in assay [4], -28% (active); in assay [5], -29% (active); in assay [6], -45% (active). Further, the growth in [7] was -44.9% (active); in assay [8] it was 3.5% (active); in assay [9] it was -70.3% (active); in [10], -66.5% (active).

As to `COC(=O)[C@@H](C)C[C@H](Cc1ccccc1)NC(=O)c1nc([C@@H](C[C@H](C(C)C)N(C)C(=O)[C@@H](NC(=O)[C@H]2CCCCN2C)C(C)C)OC(C)=O)sc1C(C)C`, the growth in assay [1] was 24.6%; in assay [2] it was 52.4%; in assay [3], 38.1%; in assay [4], 11.8%; in assay [5], 5.54% (active); in assay [6], 30.6%. Further, the growth is -9.43% (active) in assay [7], 2.6% (active) in assay [8], -6.11% (active) in [9] and -61.5% (active) in assay [10].

With `CC(C)CCC1(CCCl)C(=O)NC(=O)NC1=O`, the growth in assay [1] was 99.6%; in assay [2] it was 96.6%; in assay [3], 101%; in assay [4], 106%; in assay [5], 101%; in assay [6], 91.2%. In addition, the growth in assay [7] was 104%; in assay [8], 91%; in [9], 96.1%; in [10], 110%.

Take `C#Cc1ccc2c(c1)C(c1ccccc1F)=NCC(=O)N2C`: the growth is 57.8% in assay [1]; 73.1% in assay [2]; 69.6% in [3]; 48.3% in assay [4]; 18.9% in assay [5]; 73.2% in [6]. Moreover, the growth in [7] is 8.61% (active); in assay [8], 47.9%; in [9], 63.4%; in assay [10] it was 18.4%.
